The source of these data is PubChem BioAssay AID2283131 (EPA ToxCast).

Records with an inconclusive call do not appear. The source made the active and inactive calls. Rule for the calls: active = hit-call score of the fitted dose curve at least 0.9, where 1 is the maximum; inconclusive = response in the unintended direction; inactive = score below 0.9.

Sequence of human Bruton's Tyrosine Kinase (BTK), BTK (gene 695) (Q06187 whole entry, looked up): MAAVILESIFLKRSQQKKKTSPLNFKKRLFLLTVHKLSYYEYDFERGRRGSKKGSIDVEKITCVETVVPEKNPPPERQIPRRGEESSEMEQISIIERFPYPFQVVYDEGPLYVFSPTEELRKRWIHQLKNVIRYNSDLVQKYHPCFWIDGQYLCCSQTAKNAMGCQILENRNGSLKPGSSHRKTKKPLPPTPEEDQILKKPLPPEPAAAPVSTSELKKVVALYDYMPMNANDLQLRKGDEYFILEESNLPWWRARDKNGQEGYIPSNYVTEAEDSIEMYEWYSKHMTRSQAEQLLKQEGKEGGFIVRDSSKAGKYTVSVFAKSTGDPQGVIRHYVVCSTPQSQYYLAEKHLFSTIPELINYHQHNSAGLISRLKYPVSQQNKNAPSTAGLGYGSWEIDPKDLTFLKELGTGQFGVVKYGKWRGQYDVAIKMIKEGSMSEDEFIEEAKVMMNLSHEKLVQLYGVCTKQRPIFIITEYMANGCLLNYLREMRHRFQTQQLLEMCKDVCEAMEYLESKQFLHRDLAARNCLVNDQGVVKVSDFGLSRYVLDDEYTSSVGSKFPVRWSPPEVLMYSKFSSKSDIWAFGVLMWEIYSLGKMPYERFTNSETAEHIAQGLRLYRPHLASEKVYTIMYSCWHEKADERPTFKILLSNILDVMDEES

This assay addresses human Bruton's Tyrosine Kinase (BTK), BTK (gene 695) (UniProt Q06187). As to the kind of experiment: NVS_ENZ_hBTK: NovaScreen (NVS) Enzymatic Assay for human Bruton's Tyrosine Kinase (BTK). The procedure: NVS_ENZ_hBTK is a biochemical, single-readout assay that uses extracted gene-proteins in a cell-free assay. Measurements were taken 1 hour after chemical dosing in a 96-well plate.NVS_ENZ_hBTK is one of one assay component(s) measured or calculated from the NVS_ENZ_hBTK assay. It is designed to make measurements of enzyme activity, a form of enzyme reporter, as detected with fluorescence intensity signals by Fluorescence and electrophoretic mobility shift technology.Data from the assay component NVS_ENZ_hBTK was analyzed into 1 assay endpoint. This assay endpoint, NVS_ENZ_hBTK, was analyzed in the positive analysis fitting direction relative to DMSO as the negative control and baseline of activity. Using a type of enzyme reporter, loss-of-signal activity can be used to understand changes in the enzymatic activity as they relate to the gene BTK. Furthermore, this assay endpoint can be referred to as a primary readout, because this assay has produced multiple assay endpoints where this one serves a enzymatic activity function. To generalize the intended target to other relatable targets, this assay endpoint is annotated to the kinase intended target family, where the subfamily is non-receptor tyrosine kinase.
Binding assays used specific radioligands (tritiated, iodinated) with non-radioactive competitive displacement ligands in agonist or antagonist protocols (as indicated) and various reference compounds and inhibitors to titrate specific binding to receptors and transporters. Most enzyme assays (CYPs, kinases, phosphatases, proteases, HDACs) used recombinant protein and specific substrates (fluorescence mostly, some colorimetric and radioactive) and inhibitors, followed by a biochemical separation of substrate and product. All assays for the biochemical HTS were initially run in duplicate at a single concentration (10 uM for CYP450 assays and 25 uM for all others). […] Each assay was run with positive and negative controls, and concurrent controls on every plate. The follow-up (secondary) screen tested active chemical-pairs in concentration series, as well as a few additional assays not tested in the primary screen, some selected negative inactives, and several cases re-run in the concentration series for confirmatory purposes.
On to `O=C(O)C(F)(F)C(F)(F)C(F)(F)C(F)(F)C(F)(F)C(F)(F)C(F)(F)F`, for which the result was inactive.
As a reminder, the AC50 is the concentration at which the activity in the assay is half-maximal. Consider `O=S(=O)(O)C(F)(F)C(F)(F)C(F)(F)C(F)(F)C(F)(F)C(F)(F)C(F)(F)C(F)(F)F`, for which the AC50 is 17.4 µM (active).
Regarding `CCCOc1nn(C(=O)NS(=O)(=O)c2ccccc2C(=O)OC)c(=O)n1C`, the result was inactive.
Take `S=C1NCCN1`: the call was inactive.
As to `O=[N+]([O-])/N=C1\NCCN1Cc1ccc(Cl)nc1`, the molecule was classed as inactive.
Same read-out and setting: the result for `Cc1ccccc1CO[C@@H]1C[C@@]2(C(C)C)CC[C@]1(C)O2` reads “inactive”; that for `Fc1ccc(Oc2ccnc3cc(Cl)cc(Cl)c23)cc1`, “inactive”.
In the case of `N#Cc1c(Cl)c(Cl)c(Cl)c(C#N)c1Cl`, the molecule was called inactive.
As for `CNC(=O)Oc1cccc2c1OC(C)(C)O2`, the call was inactive.
